Records with an inconclusive call do not appear. Unmarked numbers belong to inactive results. Activity calls are given as the source filed them. Calls follow the shape of the dose curve; as a rule, active = well fitted cell-killing curve with a large enough effect; inconclusive = small, poorly fitted or top-dose-only effect; inactive = no such curve, though single readings can be large or run the other way.
Experiment: qHTS of pediatric cancer cell lines to identify multiple opportunities for drug repurposing: Primary screen for Rh41 cells (AID 1347108); also: nearly all actives have a fitted effect of over 70% in size;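 as to activity change, negative = cytotoxic: luminescence drop marks cytotoxic hits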
Settings: Rh41 rhabdomyosarcoma viability, CellTiter-Glo luminescence, 48 h; series mostly up to 46 µM; activity change, negative = cytotoxic: at the top concentration
Summary of the method: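 500-1,000 cells/well; 5 h pre-incubation 37 °C/5% CO2; compound pinned; 48 h; CellTiter-Glo, 15 min RT; luminescence. MIPE 11-pt from 0.78 nM, NPC 8-pt from 0.59 nM final. Bortezomib 2.3 µM final as positive control.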
Potency is read from the fitted curve at half-maximal effect.

SMILES | activity change, negative = cytotoxic [%] | Potency
CN1CCN(c2ncc(-c3cc(Cl)cc(Cl)c3Cl)c(N)n2)CC1 | 31 | 
CCC[C@H](N[C@@H](C)C(=O)N1[C@@H]2CCCC[C@H]2C[C@H]1C(=O)O)C(=O)OCC | 24.5 | 
O=c1[nH]nc(OCCCc2ccc(Cl)cc2)c(NCc2cccnc2)c1Br |  | 18700 nM (active)
CCC(=O)OCC(=O)[C@@]1(OC(=O)CC)[C@@H](C)C[C@@H]2[C@H]3CCC4=CC(=O)C=C[C@]4(C)[C@@]3(F)[C@@H](O)C[C@@]21C |  | 148 nM (active)
COc1cc(CNC(=O)CCCCC=CC(C)C)ccc1O | 7.46 | 
CCC(c1ccc(O)cc1)C(CC)c1ccc(O)cc1 (stereo not drawn) | -8.49 | 
CC(C)n1c(C=C[C@H](O)C[C@H](O)CC(=O)O)c(-c2ccc(F)cc2)c2ccccc21 | -27.1 | 
CC1CNc2c(cccc2S(=O)(=O)N[C@@H](CCCN=C(N)N)C(=O)N2CC[C@@H](C)C[C@@H]2C(=O)O)C1 (stereo partly drawn) | 0.901 | 
C[C@@]1(c2cc(-c3cncnc3)c(F)cc2F)CCSC(N)=N1 | 9.67 | 
CCOC(=O)[C@H](CCc1ccccc1)N[C@@H](C)C(=O)N1CCCC1C(=O)O (stereo partly drawn) | 18.1 | 
COc1ccc(Cn2ccc3ccc(C(=O)NO)cc32)cc1 | 0.732 | 
CSc1cccc(Nc2ncc3cc(-c4c(Cl)cccc4Cl)c(=O)n(C)c3n2)c1 |  | 743 nM (active)
Cc1ccccc1-n1c(Cn2nc(-c3cccc(O)c3)c3c(N)ncnc32)nc2cccc(C)c2c1=O |  | 3720 nM (active)
Cc1cccc(-c2[nH]c(C(C)(C)C)nc2-c2ccc3c(c2)OCO3)n1 |  | 1180 nM (active)
CC[C@H](NC(=O)[C@H](C)NC)C(=O)N1C[C@@H](O)C[C@H]1Cc1c(-c2[nH]c3cc(F)ccc3c2C[C@H]2C[C@H](O)CN2C(=O)[C@H](CC)NC(=O)[C@H](C)NC)[nH]c2cc(F)ccc12 | -23.3 | 
Nc1ccn([C@@H]2O[C@H](CO)[C@@H](O)[C@H]2O)c(=O)n1 | -26.5 | 
C[C@@H]1C[C@H]2[C@@H]3CCC4=CC(=O)C=C[C@]4(C)[C@@]3(F)[C@@H](O)C[C@]2(C)[C@@]1(O)C(=O)CO | 29.9 | 
COC(=O)Nc1ccc(-c2nc(N3CCOCC3)c3cnn(C4CCN(C(=O)OC)CC4)c3n2)cc1 |  | 1320 nM (active)

Reference: PubChem BioAssay (NCATS)
